Assay in all cases: NCI-60 one-dose screen, 48 h (100 = growth as untreated, 0 = no growth, -100 = all killed)
Common to all, as to conditions: 10 µM

For test [1], the system named is SK-MEL-2 melanoma.
In test [2] the test system is EKVX NSCLC.
The test system of test [3] is UO-31 renal.
The subject of test [4] is ACHN renal.
Test [5] deals with CAKI-1 renal.
The test system of test [6] is A498 renal.
Test [7] has as its system CCRF-CEM leukemia.
In test [8] the test system is MOLT-4 leukemia.
Test [9] deals with TK-10 renal.
For test [10], the system named is SN12C renal.

This is part of a sample that, as a whole, favours compounds with a hit. Of some 83,000 tested, about 20% had one in any assay.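 Single-concentration screen, 48 h exposure, 96-well plates. Endpoint: percent growth. Below 10 = active.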 A number with no mark means an inactive call. The source made the active and inactive calls.

As to `CCOc1nc(-c2ccccc2)cc2c(O)c(C(=O)NC(C)C)[nH]c(=O)c12`, the growth was 126% in test [1]; 105% in [2]; 80.2% in test [3]; 97.6% in test [4]; 94.2% in test [5]; 100% in [6]. Also, the growth in test [7] was 58.2%; in test [8] it was 99.1%.

Consider `O=c1oc2c3ccc4cnccc4c3[nH]c2c2ccccc12`, for which the growth in [1] is 67.1%; in test [2] it was 74.2%; in test [9], 79.3%; in test [4] it was 63.5%; in [5], 54.3%; in test [6], 55.5%. Moreover, the figures for the growth in [7] and in test [8] were -1.54% (active) and 13.7%, respectively.

For `Cc1nc2cc(-n3c(-c4ccc(F)cc4)nc4ccccc4c3=O)ccc2n1Cc1ccccc1`, the growth in test [1] is 31.8%; in [2], 55.9%; in test [3], 35.7%; in test [9] it was 30.5%; in test [4] it was 3.65% (active); in test [5], 30.6%. Moreover, the growth is -5.66% (active) in [6], 65.9% in test [7] and 34.7% in test [8].

For the compound `CCCCOCC(=O)NC(NP(=O)(N(C)C)N(C)C)C(Cl)(Cl)Cl` (configuration not stated), the growth in test [1] was 107%; in test [2] it was 98.1%; in test [3] it was 92%; in test [9] it was 134%; in test [4] it was 143%; in test [5] it was 92.3%. Further, the growth is 118% in test [6] and 99.5% in test [8].

In the case of `COc1ccc(-c2nnc(SC/C(=N\O)c3ccccc3)o2)cc1`, the growth in [1] was 102%; in [2], 95.8%; in test [3], 97.1%; in [4] it was 101%; in [5], 95.1%; in test [6], 80.8%. Also, the growth was 88.9% in test [7] and 80.4% in test [8].

Regarding `COc1ccc(-c2nnc(SCC(=O)c3ccccc3)o2)cc1`, the growth in [1] was 95.6%; in test [2] it was 97.9%; in [3], 99.4%; in [9], 89.1%; in test [4] it was 97.5%; in test [5], 94.7%. The growth in test [6] is 85.1%; in test [7], 59.5%; in test [8], 95.2%.

In the case of `CCCCN(CCCC)c1ccc(C(=NC(C)CCCN(CC)CC)c2ccc(N(C)C)cc2)cc1` (configuration not stated), the growth is -78.9% (active) in [1]; -30.4% (active) in [2]; -87.8% (active) in test [3]; -8.82% (active) in test [9]; -5.33% (active) in test [5]; -12.4% (active) in test [6]. In addition, the growth in [8] was -6.33% (active).

For the compound `CC(=O)c1ccc(NCn2nc(-c3ccc(Cl)cc3)oc2=S)cc1`, the growth is 99.3% in [1]; 103% in test [2]; 95.8% in test [3]; 96.1% in test [4]; 97% in [5]; 106% in [6]. Besides, the results for the growth in test [7] and in test [8] were 103% and 81.8%, respectively.

`CN(C)CCCN1c2ccccc2Sc2ccc(C(F)(F)F)cc21`: the growth is -16.3% (active) in test [1]; 43.4% in [2]; 18.7% in [3]; 25% in test [9]; 22.4% in test [5]; 62.8% in [6]. The figures for the growth in [7] and in test [8] were 16.5% and 6.88% (active), respectively.

Turning to `CCC1(C)OC(=O)NC1=O` (configuration not stated), the growth is 106% in test [1]; 101% in test [2]; 88.6% in test [3]; 99.3% in test [9]; 102% in test [4]; 97.8% in test [5]. Further, the values for the growth in [6] and in test [8] were 125% and 112%, respectively.

For the compound `N=C(N)c1ccc(-c2ccc(-c3ccccc3)s2)s1`, the growth in test [1] is -77.7% (active); in [10], -74.9% (active); in test [3], -74.1% (active); in [9] it was -61.7% (active); in test [4] it was -82.6% (active); in test [5] it was -59.4% (active). Further, the growth in test [6] is 32.1%; in [7] it was -49.4% (active); in [8] it was -55.9% (active).

For `CC(=O)n1nc(C(=O)OC(C)(C)C)c2cc(F)c(F)cc21`, the growth in test [1] is 100%; in [2], 105%; in test [3], 92.6%; in test [4], 108%; in test [5], 101%; in test [6], 104%. The growth in test [7] is 97.5%; in test [8], 95%.

`CC(C)(C)CC(C)(C)c1ccc(O)c(Cc2ccc(Cl)cc2Cl)c1`: the growth in test [1] was -76.9% (active); in test [2], -77.1% (active); in test [3], -98.7% (active); in test [9], -92.7% (active); in [5] it was -83.3% (active); in test [6], -94% (active). The growth in [7] was -37.4% (active); in test [8] it was -62.7% (active).

Consider `Cc1ccc(C(=O)O)c(N)c1C`, for which the growth in [1] is 89.3%; in test [10] it was 106%; in test [3] it was 57.6%; in test [9], 122%; in test [4] it was 103%; in [5], 92.6%. Besides, the growth was 108% in test [6], 93.4% in test [7] and 93.6% in test [8].

Regarding `COC(=O)[C@]12CC[C@@H](C)[C@H](C)[C@@H]1C1=CC[C@@H]3[C@@]4(C)C/C(=N\O)[C@H](O)[C@@]5(C)COC(=C45)C[C@@]3(C)[C@]1(C)CC2`, the growth in test [1] was -91.3% (active); in test [2], -68.6% (active); in [3] it was -85.6% (active); in test [9], -91.2% (active); in test [5], -80.7% (active); in test [6] it was -88.8% (active). Further, the growth in [8] was -62.9% (active).

Values taken from PubChem BioAssay (NCI).
